DSG3 Ab inh: inhibitors of pemphigus antibody binding to DSG3, primary screen, biochemical, bead-based, flow cytometry, scFv-GFP | AID 588358, 2011 | DSG3-coupled beads, scFv-anti-DSG3-GFP binding; stronger effect = lower value | 310,000 compounds, 0.48% hits | binding (percent of control), % at 10 µM;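 active = binding more than 3 SD below its plate's average and above zero; inconclusive = below that plate limit but binding exactly zero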
rCAG binder-1: binders of r(CAG) RNA repeats, primary screen, biochemical, fluorescence | r(CAG) RNA repeat, TO-PRO-1 dye displacement fluorescence | inhibition, % at 3 µM | 370,000 compounds, 1.3% hits | AID 651821, 2012;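 active = inhibition above the plate cutoff, the mean of all test compounds on that plate plus 3 SD, cut at about 35% in these data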;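 also: higher means more dye released from RNA so lower well fluorescence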
MsrA inhibitor: bovine MsrA enzyme inhibitors, primary screen, biochemical, absorbance, HTS | Methionine sulfoxide reductase A (Bos taurus) | purified bovine MsrA, absorbance read-out | inhibition, % at 15.5 µM | 360,000 compounds, 0.75% hits | AID 651718, 2012; in the data active = inhibition above about 4.5%
NadD inh: inhibitors of S. aureus NadD, primary screen, biochemical, colorimetric, uHTS | Nicotinate-nucleotide adenylyltransferase NadD (Staphylococcus aureus N315) | purified NadD enzyme, colorimetric absorbance read-out | inhibition, % at 20 µM | 360,000 compounds, 0.78% hits; in the data active = inhibition above about 26%
DAGLB inhibitor: DAGLB lipase inhibitors, primary screen, biochemical, fluorescence, HTS. Diacylglycerol lipase-beta (Homo sapiens), Q8NCG7. HEK293T DAGLB membrane lysate, EnzChek fluorogenic substrate. inhibition, % at 5.17 µM. 340,000 compounds, 0.059% hits. AID 504411, 2011; in the data active = inhibition above about 34%
bovine MsrA act: bovine MsrA enzyme activators, primary screen, biochemical, absorbance, HTS; Methionine sulfoxide reductase A (Bos taurus); purified bovine MsrA, absorbance read-out; activation, % at 10.6 µM; 360,000 compounds, 0.3% hits; in the data active = activation above about 7.5%
rCAG bind conf: small molecules binding CAG repeat RNA – biochemical, fluorescence, confirmation | 4,300 compounds, 70% hits | inhibition, % at 3 µM | r(CAG) RNA repeat, TO-PRO-1 dye displacement fluorescence | shares compounds with rCAG binder-1;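 active = inhibition above a per-plate cutoff, the mean inhibition of sample wells plus 3 SD, cut at about 35% in these data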;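 also: loss of TO-PRO-1 fluorescence as compound displaces dye from 1x1 AA loop RNA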
DNA CAG counter: displacement of TO-PRO-1 from CAG DNA duplex, counter-screen for rCAG RNA repeat binder project, biochemical, fluorescence, TO-PRO-1 dye, d(CAG) DNA oligo; shares compounds with rCAG binder-1; 4,300 compounds, 94% hits; inhibition, % at 3 µM; d(CAG) DNA oligo TO-PRO-1 dye displacement;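 active = inhibition above its plate's cutoff, the mean test-well inhibition plus 3 SD, cut at about 4.8% in these data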;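 also: hits displace the dye from DNA and so lower well fluorescence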
DNA CAG DR: inhibitors of DNA CAG/GTC TO-PRO-1 complex, dose response, counter-screen for rCAG RNA repeat binder project, biochemical, fluorescence, TO-PRO-1 dye; IC50, µM; 250 compounds, 20% hits; shares compounds with rCAG binder-1; DNA CAG/GTC duplex TO-PRO-1 dye displacement fluorescence; in the data active = IC50 below about 10 µM
dCAG DNA bind: TO-PRO-1 dye complex inhibitors on d(CAG) DNA, dose response, counter-screen, biochemical, fluorescence, late stage. shares compounds with rCAG binder-1. d(CAG) DNA duplex TO-PRO-1 dye displacement. IC50, µM. 30 compounds, 80% hits. AID 720649, 2013
rCAG binder-2: molecules binding r(CAG) RNA repeats, late stage dose response, late-stage follow-up, biochemical, fluorescence, dose response, powder samples | shares compounds with rCAG binder-1 | AID 720651, 2013 | r(CAG) RNA TO-PRO-1 dye displacement | IC50, µM | 30 compounds, 100% hits
Hits are given with their value; i = inactive; ? = inconclusive; nt = no result given. This is a sample that favours compounds with a hit; in the whole collection about 3.2% have one here. Unless noted, no rule for the calls is given here.

SMILES	DSG3 Ab inh	rCAG binder-1	MsrA inhibitor	NadD inh	DAGLB inhibitor	bovine MsrA act	rCAG bind conf	DNA CAG counter	others
O=S(=O)(Nn1c(O)c(C=C2N=c3ccccc3=N2)sc1=S)c1ccccc1	i	89	i	i	i	i	72	37
Cc1cccc(Cn2cc(COC(=O)N3CCCC3)nn2)c1	nt	i	nt	nt	nt	nt	nt	nt
CN1OC[C@@H]2CN(Cc3ccc4c(c3)OCO4)[C@H](c3ccc(N4CCCCC4)cc3)C[C@@H]21	nt	i	i	i	nt	i	nt	nt
Brc1cc2c(cc1COc1ccc(-c3nn[nH]n3)cc1)OCO2	i	35	i	i	i	i	i	6.5
COc1ccc(C=Nn2c(-c3n[nH]c4c3CCC4)n[nH]c2=S)cc1OCc1ccccc1	nt	48.7	nt	nt	nt	nt	45.1	17.4
CCc1ccc([C@@H]2CC=C(C(=O)O)[C@H](c3ccc(C(C)(C)C)cc3)N2S(=O)(=O)c2ccc(C)cc2)cc1	i	91.7	i	i	i	i	85.4	52.9
COc1ccc(C2=NS(=O)(=O)N(C)C(C(=O)N3C(C)CCCC3C)=C2)cc1 (stereo unspecified)	i	i	i	i	i	i	nt	nt
C=CCN1C(=O)[C@@H](CC(=O)N2CCN(C(=O)C3CC3)CC2)[C@]2(C(=O)OCC)CCCCC/C=C/12	nt	i	nt	nt	nt	nt	nt	nt
Cn1c2ccccc2c2cc(/C=C(\NC(=O)c3ccccc3)C(=O)O)ccc21	i	37	i	i	i	i	i	8.0
COc1ccc(/C=C2/SC(=S)N(Cc3ccccc3)C2=O)cc1O	i	44.0	i	i	i	i	i	13.8
C/C(=N\N=C(/N)SC1CC(=O)N(c2ccc(Br)cc2)C1=O)c1cccs1 (stereo unspecified)	i	46.6	i	i	i	i	76.6	34.7
FC(F)(F)c1ccccc1Cc1c(-c2ccc(Cl)cc2)nc2ccc(Cl)cn12	nt	50	i	i	nt	i	i	7.7
Oc1c(Br)cc(C=Nc2ccc3nc(-c4ccccc4)[nH]c3c2)c(O)c1Br	nt	46	i	nt	nt	nt	56	25
COc1cc(C)ccc1OCc1cc(C(=O)NC2CCOCC2)no1	i	i	i	i	i	i	nt	nt
CC1=C(C(=O)N2CCCCCC2)CC(CC(=O)NC(c2ccccc2)c2ccccc2)C(=O)N1CCC1=CCCCC1 (stereo unspecified)	nt	i	i	i	nt	i	nt	nt
O=C(O)c1ccc(N/N=C/c2ccc(-c3cccc(Cl)c3)o2)cc1	i	63	i	i	i	i	50	16
CCOC(=O)N1CCC2(CC1)C(C#N)=C(N)Oc1c2c(C)nn1-c1cccc(Cl)c1	i	35.9	i	i	i	i	i	15.7
COC(=O)CCC(C)C1CCC2C3CCC4CC(O)CCC4(C)C3=CC(=O)C12C (stereo unspecified)	i	i	i	i	i	i	nt	nt
C[C@@H]1CCN(C2CC2)S(=O)(=O)c2ccc(N3CCC[C@H]3CO)cc2O1	nt	i	nt	nt	nt	nt	nt	nt
CCCCN(CCCC)c1ccc(C(=O)c2ccccc2C(=O)O)c(O)c1	i	71.8	i	i	i	i	56.8	20.7
CC(=O)Nc1ccc(S(=O)(=O)Nc2nc3ccccc3nc2N2CCOCC2)cc1	i	i	i	i	i	i	nt	nt
Cc1ccc(N=C2NC(=O)/C(=C\c3cccs3)S2)cc1C	nt	i	i	i	i	i	nt	nt
O=C1NC(=Nc2ccccc2Cl)S/C1=C\c1cc([N+](=O)[O-])ccc1O	i	82	i	i	i	i	69	27
CN(C(=O)CSc1nc(-c2ccc(C(C)(C)C)cc2)c(C#N)c(=O)[nH]1)C1CCCCC1	i	70.3	i	i	i	i	84.5	50.1
Cc1cc(C(=O)N/N=C/c2cc(Cl)cc([N+](=O)[O-])c2O)c2ccccc2n1	i	56	i	i	i	i	53	16
SMILES	DSG3 Ab inh	rCAG binder-1	MsrA inhibitor	NadD inh	DAGLB inhibitor	bovine MsrA act	rCAG bind conf	DNA CAG counter	others
CSCC[C@H](NC(=O)c1cc2c([nH]c3ccccc32)c(-c2ccccc2)n1)C(=O)O	i	54.5	i	i	i	i	49.6	14.1
CCCc1cc(=O)oc2cc(C)cc(OCC(=O)NC(Cc3ccc(Cl)cc3)C(=O)O)c12 (stereo unspecified)	i	45	i	i	i	i	47	10	DNA CAG DR=i
CN(c1ccc(NC(=O)Cc2c[nH]c3ccccc23)cc1)c1ccccn1	nt	i	i	nt	nt	nt	nt	nt
Cc1ccc(S(=O)(=O)Oc2ccc(/C=C3\C(=N)N4N=C(S(C)(=O)=O)SC4=NC3=O)cc2)cc1	i	63	i	34	i	i	88	66
CCCCN1C(=O)Cc2c1nc(N)c1c(N)nc(N(CCC)CCC)c(C#N)c21	nt	i	i	i	i	i	nt	nt
Cc1nc(S/C(=C\c2ccc(-c3ccc(C(=O)O)c(Cl)c3)o2)C(=O)O)n[nH]1	i	36	i	i	i	i	50	16
O=C1Nc2ccccc2-n2nnnc2C1N1CCN(c2ccc(C(F)(F)F)cc2[N+](=O)[O-])CC1 (stereo unspecified)	nt	i	i	nt	nt	nt	nt	nt
COc1cc(CN2c3ccccc3C(=O)CS2(=O)=O)cc(OC)c1	i	47	i	i	i	i	i	8.5
CC1CCCN(S(=O)(=O)c2ccc(C(=O)Nc3ccccc3-c3nc4ccccc4[nH]3)cc2)C1 (stereo unspecified)	i	i	i	i	i	i	nt	nt
